Measurements published in PubChem BioAssay (NCATS).
Where “and” joins values, the source holds several entries; their conditions need not be identical. Identical values can stand only once. Results filed as inconclusive are left out. Values without a mark were called inactive. Calls of active or inactive are those of the source. Calls follow the shape of the dose curve; as a rule, active = well fitted inhibition curve with a large enough effect; inconclusive = small, poorly fitted or top-dose-only effect; inactive = flat fitted curve, though single readings scatter.

Tested on: CRL-7250
Assay: Cytotoxic Profiling of Annotated Libraries Using Quantitative High-Throughput Screening (AID 1296008); also: nearly all actives have a fitted effect of over 60% in size
Conditions: Five cell lines viability, CellTiter-Glo ATP luminescence, 48-72 h; max response: hits give low values
In short: (§1)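 Cells exposed to compounds for 48 or 72 hr at 37 degrees Celsius. Viability read as ATP-coupled luminescence with CellTiter-Glo after 10 min at room temperature.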
% is scaled to controls: 0 for no effect and ±100 for the full control effect; potency is read from the fitted curve at half-maximal effect.

Row | SMILES | max response | outcome | Potency
1 | C[C@H](Cn1cnc2c(N)ncnc21)OCP(=O)(O)O | 3.36% |  | 
2 | N[C@@H](Cc1cc(I)c(Oc2cc(I)c(O)c(I)c2)c(I)c1)C(=O)O | 0.853% and -3.78% and 2.29% |  | 
3 | COc1ccccc1N1CCN(CCN(C(=O)C2CCCCC2)c2ccccn2)CC1 |  | inactive | 
4 | CNC[C@H](O)c1ccc(O)c(O)c1 | -3.3% and -3.53% |  | 
5 | Nc1ncn([C@H]2C[C@H](O)[C@@H](CO)O2)c(=O)n1 | -5.93% and -8.36% |  | 
6 | Cc1cc(=O)oc2cc(O)ccc12 | 4.43% and 2.39% |  | 
7 | O=C(NOCC1CC1)c1ccc(F)c(F)c1Nc1ccc(I)cc1Cl | -12.6% |  | 
8 | Nc1ccc(S(N)(=O)=O)cc1 | -3.82% and 0.627% |  | 
9 | C[C@@H](N)C1CCC(C(=O)Nc2ccncc2)CC1 (stereo not given in full) | -11.2% |  | 
10 | CCCCc1ccc2nc(NC(=O)OC)[nH]c2c1 |  |  | 469 nM (active) and 266 nM (active)
11 | COc1cc(OC)c(C(=O)CCCN2CCCC2)c(OC)c1 |  | inactive | 
12 | Cc1nc(Nc2ncc(C(=O)Nc3c(C)cccc3Cl)s2)cc(N2CCN(CCO)CC2)n1 |  |  | 83.3 nM (active) and 66.8 nM (active) and 259 nM (active)
13 | CN1CCC(=C2c3ccccc3CCc3sccc32)CC1 | -8.84% and -2.17% |  | 
14 | CCN(CC)CCOc1ccc(Cc2ccccc2)cc1 | -29.7% |  | 
15 | CCOC(=O)c1c(C)n(C)c2ccc(O)cc12 | 3.97% and 0.808% |  | 
16 | Cc1cc(=O)c2c(O)c3c(O)cc(=O)c4c3c3c(cc(O)c1c23)C(C)(C)C=4O |  |  | 3.66 µM (active) and 13.2 µM (active)
17 | Nc1ccn([C@@H]2O[C@H](CO)[C@@H](O)C2O)c(=O)n1 (stereo not given in full) |  | inactive | 
18 | O=C(O)c1cccnc1Nc1cccc(C(F)(F)F)c1 | -6.42% and -10.2% |  | 
19 | CCC(C)(Oc1ccc(C2(c3ccc(OC(C)(CC)C(=O)O)cc3)CCCCC2)cc1)C(=O)O (stereo not given) | -2.28% and 2.61% |  | 
20 | CC1Cc2ccccc2N1NC(=O)c1ccc(Cl)c(S(N)(=O)=O)c1 (stereo not given) | -6.14% and 4.23% |  | 

Row | SMILES | max response | outcome | Potency
21 | CCOc1cc(CC(=O)N[C@@H](CC(C)C)c2ccccc2N2CCCCC2)ccc1C(=O)O |  | inactive | 
22 | Cc1ccc(C(=O)c2cc(O)c(O)c([N+](=O)[O-])c2)cc1 | -7.14% |  | 
23 | Cc1nccn1CC1CCc2c(c3ccccc3n2C)C1=O (stereo not given) | -48.9% and -2.23% and -14.6% |  | 
24 | CC(S)C(=O)NCC(=O)O (stereo not given) |  | inactive | 
25 | COCCCOc1ccnc(CS(=O)c2nc3ccccc3[nH]2)c1C (stereo not given) |  | inactive | 
26 | CC(C)c1ccc2oc3nc(N)c(C(=O)O)cc3c(=O)c2c1 |  | inactive | 
27 | COc1cc2c(cc1OC)C1CC(=O)C(CC(C)C)CN1CC2 (stereo not given) |  | inactive | 
28 | CNC[C@@H](O)[C@@H](O)[C@H](O)[C@H](O)CO |  | inactive | 
29 | Cc1ccc(Nc2nccc(N(C)c3ccc4c(C)n(C)nc4c3)n2)cc1S(N)(=O)=O |  |  | 6.51 µM (active)
30 | O=C(NCCO[N+](=O)[O-])c1cccnc1 | -0.661% and -5.95% |  | 
31 | CC1(C)NC(=O)N(c2ccc([N+](=O)[O-])c(C(F)(F)F)c2)C1=O | -12.3% |  | 
32 | Clc1ccc2c(N3CCN(CCCN4CCN(c5ccnc6cc(Cl)ccc56)CC4)CC3)ccnc2c1 | -5.75% |  | 
33 | Oc1ccc(OCc2ccccc2)cc1 | -0.407% and -9.61% |  | 
34 | Cc1ccc(NC(=O)c2ccc(CN3CCN(C)CC3)cc2)cc1Nc1nccc(-c2cccnc2)n1 | -2.19% |  | 
35 | NC(=O)Cc1cccc(C(=O)c2ccccc2)c1N | -2.24% and -8.84% |  | 
36 | c1cnc2cc3c(cc2n1)C1CNCC3C1 | -23.9% and -2.72% |  | 
37 | c1ccc2[nH]c(-c3cscn3)nc2c1 | -2.24% and 4.16% |  | 
38 | OC(CN1CCN(c2cccc(Cl)c2)CC1)C(c1ccccc1)c1ccccc1 (stereo not given) | -4.87% |  | 
39 | Nc1nc(OCc2ccccc2)c2[nH]cnc2n1 | 0.448% |  | 

Tested on: HEK293
Assay: as above
Conditions: Five cell lines viability, CellTiter-Glo ATP luminescence, 48-72 h; max response: hits give low values
In short: as §1

Row | SMILES | outcome | max response | Potency
40 | C[C@H](Cn1cnc2c(N)ncnc21)OCP(=O)(O)O | inactive |  | 
41 | N[C@@H](Cc1cc(I)c(Oc2cc(I)c(O)c(I)c2)c(I)c1)C(=O)O |  | 0.988% and -21.3% and 2.79% | 
42 | COc1ccccc1N1CCN(CCN(C(=O)C2CCCCC2)c2ccccn2)CC1 |  | 3.7% | 
43 | CNC[C@H](O)c1ccc(O)c(O)c1 | inactive | -3.32% | 
44 | Nc1ncn([C@H]2C[C@H](O)[C@@H](CO)O2)c(=O)n1 |  |  | 18.7 µM (active)
45 | Cc1cc(=O)oc2cc(O)ccc12 | inactive | 4.56% | 
46 | O=C(NOCC1CC1)c1ccc(F)c(F)c1Nc1ccc(I)cc1Cl |  |  | 18.7 µM (active)
47 | Nc1ccc(S(N)(=O)=O)cc1 |  | 0.928% and -22.2% | 
48 | C[C@@H](N)C1CCC(C(=O)Nc2ccncc2)CC1 (stereo not given in full) | inactive |  | 
49 | CCCCc1ccc2nc(NC(=O)OC)[nH]c2c1 |  |  | 14.8 nM (active) and 188 nM (active)
50 | COc1cc(OC)c(C(=O)CCCN2CCCC2)c(OC)c1 |  | -1.67% and -16.3% | 
51 | Cc1nc(Nc2ncc(C(=O)Nc3c(C)cccc3Cl)s2)cc(N2CCN(CCO)CC2)n1 |  |  | 23.7 µM (active)
52 | CN1CCC(=C2c3ccccc3CCc3sccc32)CC1 |  |  | 26.4 µM (active) and 10.6 µM (active)
53 | CCN(CC)CCOc1ccc(Cc2ccccc2)cc1 |  |  | 8.33 µM (active)
54 | CCOC(=O)c1c(C)n(C)c2ccc(O)cc12 |  | 0.41% and 2.4% | 
55 | Cc1cc(=O)c2c(O)c3c(O)cc(=O)c4c3c3c(cc(O)c1c23)C(C)(C)C=4O |  |  | 2.59 µM (active) and 3.72 µM (active)
56 | Nc1ccn([C@@H]2O[C@H](CO)[C@@H](O)C2O)c(=O)n1 (stereo not given in full) | inactive |  | 
57 | O=C(O)c1cccnc1Nc1cccc(C(F)(F)F)c1 |  | -4.95% | 
58 | CCC(C)(Oc1ccc(C2(c3ccc(OC(C)(CC)C(=O)O)cc3)CCCCC2)cc1)C(=O)O (stereo not given) |  | -7.29% and -0.679% | 
59 | CC1Cc2ccccc2N1NC(=O)c1ccc(Cl)c(S(N)(=O)=O)c1 (stereo not given) |  | 0.791% and 0.879% | 

Row | SMILES | outcome | max response | Potency
60 | CCOc1cc(CC(=O)N[C@@H](CC(C)C)c2ccccc2N2CCCCC2)ccc1C(=O)O | inactive |  | 
61 | Cc1ccc(C(=O)c2cc(O)c(O)c([N+](=O)[O-])c2)cc1 | inactive |  | 
62 | Cc1nccn1CC1CCc2c(c3ccccc3n2C)C1=O (stereo not given) |  | -1.64% and -12.7% and -0.203% | 
63 | CC(S)C(=O)NCC(=O)O (stereo not given) |  | -0.0067% and -3.71% | 
64 | COCCCOc1ccnc(CS(=O)c2nc3ccccc3[nH]2)c1C (stereo not given) |  | 1.81% | 
65 | CC(C)c1ccc2oc3nc(N)c(C(=O)O)cc3c(=O)c2c1 |  | 4.19% and -0.504% | 
66 | COc1cc2c(cc1OC)C1CC(=O)C(CC(C)C)CN1CC2 (stereo not given) | inactive |  | 
67 | CNC[C@@H](O)[C@@H](O)[C@H](O)[C@H](O)CO | inactive |  | 
68 | Cc1ccc(Nc2nccc(N(C)c3ccc4c(C)n(C)nc4c3)n2)cc1S(N)(=O)=O |  |  | 11.8 µM (active)
69 | O=C(NCCO[N+](=O)[O-])c1cccnc1 | inactive |  | 
70 | CC1(C)NC(=O)N(c2ccc([N+](=O)[O-])c(C(F)(F)F)c2)C1=O |  | -29% | 
71 | Clc1ccc2c(N3CCN(CCCN4CCN(c5ccnc6cc(Cl)ccc56)CC4)CC3)ccnc2c1 | inactive |  | 
72 | Oc1ccc(OCc2ccccc2)cc1 |  | -5.94% and -19.5% | 
73 | Cc1ccc(NC(=O)c2ccc(CN3CCN(C)CC3)cc2)cc1Nc1nccc(-c2cccnc2)n1 |  |  | 18.7 µM (active) and 21.1 µM (active) and 11.6 µM (active)
74 | NC(=O)Cc1cccc(C(=O)c2ccccc2)c1N |  | -0.043% and -1.4% | 
75 | c1cnc2cc3c(cc2n1)C1CNCC3C1 |  | -2.74% and -10.4% | 
76 | c1ccc2[nH]c(-c3cscn3)nc2c1 |  | -22.6% and -4.05% | 
77 | OC(CN1CCN(c2cccc(Cl)c2)CC1)C(c1ccccc1)c1ccccc1 (stereo not given) |  |  | 9.35 µM (active)
78 | Nc1nc(OCc2ccccc2)c2[nH]cnc2n1 | inactive |  | 
